# How the values were obtained:
# [1] = target: Eukaryotic translation initiation factor 3 subunit A (UniProt P38249); test: cross-link between two proteins; cross-linking mass spectrometry
# [2] = target: Histone H3 (UniProt P61830); test: as above
# [3] = target: Nucleolar complex protein 14 (UniProt Q99207); test: cross-link between two proteins
# [4] = target: Something about silencing protein 10 (UniProt Q12136); test: cross-link between two proteins
# [5] = target: Small ribosomal subunit protein bS1m (UniProt Q02950); test: cross-link between two proteins; cross-linking mass spectrometry
# [6] = target: Small ribosomal subunit protein uS8m (UniProt Q03799); test: as above
# Chain of Eukaryotic translation initiation factor 3 subunit A (P38249 whole entry): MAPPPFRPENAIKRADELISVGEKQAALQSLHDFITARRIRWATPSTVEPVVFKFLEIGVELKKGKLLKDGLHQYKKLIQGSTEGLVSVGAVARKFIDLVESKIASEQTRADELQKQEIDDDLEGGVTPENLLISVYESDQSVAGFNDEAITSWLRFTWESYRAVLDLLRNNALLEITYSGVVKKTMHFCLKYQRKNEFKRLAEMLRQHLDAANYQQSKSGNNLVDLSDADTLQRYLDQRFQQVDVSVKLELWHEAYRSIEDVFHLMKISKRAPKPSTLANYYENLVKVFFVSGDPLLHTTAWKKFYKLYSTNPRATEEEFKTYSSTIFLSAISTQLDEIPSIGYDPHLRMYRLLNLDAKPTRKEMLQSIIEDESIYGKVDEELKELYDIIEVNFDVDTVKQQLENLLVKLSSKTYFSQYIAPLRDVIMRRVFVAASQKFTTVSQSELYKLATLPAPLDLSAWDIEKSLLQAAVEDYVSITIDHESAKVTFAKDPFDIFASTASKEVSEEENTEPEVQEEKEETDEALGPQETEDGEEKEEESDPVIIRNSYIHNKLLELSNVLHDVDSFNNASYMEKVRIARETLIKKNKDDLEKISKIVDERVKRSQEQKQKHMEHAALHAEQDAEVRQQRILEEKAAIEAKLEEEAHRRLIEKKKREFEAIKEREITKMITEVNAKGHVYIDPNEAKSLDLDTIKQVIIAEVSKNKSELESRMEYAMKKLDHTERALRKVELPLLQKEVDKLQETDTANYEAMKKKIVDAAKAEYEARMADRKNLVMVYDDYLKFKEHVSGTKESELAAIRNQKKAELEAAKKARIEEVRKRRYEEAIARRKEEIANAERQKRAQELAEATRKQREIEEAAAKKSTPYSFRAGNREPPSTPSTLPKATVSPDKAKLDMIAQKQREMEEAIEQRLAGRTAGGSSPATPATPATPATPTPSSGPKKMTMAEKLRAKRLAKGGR
substance,measurement,setting,value
"Eukaryotic translation initiation factor 3 subunit B, P06103",listed as a hit,[1],yes
"Histone H4, P02309",listed as a hit,[2],yes
"Ribosomal RNA small subunit methyltransferase NEP1, Q06287",listed as a hit,[3],yes
same,listed as a hit,[4],yes
"Small ribosomal subunit protein bS18m, P40033",listed as a hit,[5],yes
"Small ribosomal subunit protein mS23, P40496",listed as a hit,[6],yes

# — publication PMC11066047
